Most compounds without a hit are left out; they make up all but 2.5% or so of the library.
POLK inh: blocks human DNA polymerase kappa activity; hit rate 0.53% among 400,000; purified Pol kappa, fluorescent DNA synthesis assay, 10 min; Potency, µM (titrated, usually from 107 µM), hits mostly inhibitors; AID 588579
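Enzyme at 10 nM met test compounds for 15 min at room temperature. Substrate addition (50 nM final) began the reaction, which was monitored by fluorescence at 0 and 10 min.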
Pol beta inh: DNA polymerase beta (human) inhibition | P06746 | Pol beta primer extension/strand displacement, fluorescence kinetic | Potency, µM (series often up to 114 µM), hits mostly inhibitors | hit rate 1.3% among 340,000 | AID 485314
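Values derive from four-parameter Hill fits of normalized kinetic data: reads at 0 and 10 min following addition of 50 nM substrate to 10 nM Pol beta preincubated 15 min with compound.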
Pol eta inh: blocks human DNA polymerase eta activity; Q9Y253; recombinant Pol eta, fluorescent DNA replication assay; Potency, µM (titrated, usually from 114 µM), actives largely listed as inhibitors; hit rate 1.2% among 390,000; AID 588591
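Pol eta (10 nM) was preincubated with compounds for 15 min at room temperature, after which fluorescent replication substrate (50 nM final) was added to start the reaction. Fluorescence was read kinetically at 0 and 10 min.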
APEX1 inh: blocks human APE1 abasic DNA cleavage | P27695 | recombinant APE1, TAMRA/BHQ-2 abasic DNA cleavage fluorescence | Potency, µM (series often up to 65.8 µM), hits mostly inhibitors | hit rate 0.35% among 350,000 | AID 2517; note: nearly all actives have a fitted effect of over 55% in size
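Step 1: APE1 (0.75 nM) with compound, 15 min RT. Step 2: add 50 nM fluorophore/quencher THF duplex. Step 3: three fluorescence reads 60 s apart (525/598 nm); read 3 minus read 1 = reaction progress.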
POLI inh: DNA polymerase iota (human) inhibition; hit rate 1% among 390,000; Pol iota fluorescent replication assay, 10 min; Q9UNA4; Potency, µM (series often up to 115 µM), most hits filed as inhibitors
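Pol iota at 10 nM preincubated 15 min with compounds at room temperature; reaction started with fluorescent substrate, 50 nM final. Fluorescence read kinetically at 0 and 10 min; buffer-only wells as negative control.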
L3MBTL1 block: L3MBTL1 (human) inhibition | Q9Y468 | AlphaScreen L3MBTL1–H3K9me1 peptide binding | Potency, µM (titrated, usually from 57.1 µM), actives largely listed as inhibitors | hit rate 0.66% among 230,000; note: nearly all actives have a fitted effect of over 60% in size
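Displacement of a biotinylated histone H3(1-15) peptide monomethylated at Lys9 (75 nM) from L3MBTL1 (50 nM) was measured by AlphaScreen after a 30 min room-temperature compound incubation; cefsulodin titration served as intraplate control.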
Hits are given with their value; [ ] = another dose, or the depositor's remark. Calls come from the whole dose curve; as a rule, active = well fitted curve in the direction sought with a large enough effect; inconclusive = small, poorly fitted or top-dose-only effect, or another doubt; inactive = no such curve, though single readings can be large; an effect the other way counts as inactive or inconclusive.

What do the screens show for `COC(=O)c1ccc(CSc2nc3sc(C(=O)O)c(C)c3c(=O)[nH]2)cc1`?
POLK inh: inactive; Pol beta inh: inactive; Pol eta inh: inactive; APEX1 inh: inactive; POLI inh: inactive; L3MBTL1 block: inactive

What do the screens show for `CCOc1ccc2ccccc2c1/C=N/NC(=O)c1cc(C)[nH]n1`?
POLK inh: inactive; Pol beta inh: inactive; Pol eta inh: inactive; APEX1 inh: inactive; POLI inh: inactive

What do the screens show for `COc1ccc(N(C(=O)c2snc(C(N)=O)c2N)C(C(=O)NC2CCCCC2)c2ccc(F)cc2)c(OC)c1` (configuration not stated)?
POLK inh: inactive; Pol beta inh: 79µM; Pol eta inh: 22µM; APEX1 inh: inactive; POLI inh: inconclusive

What do the screens show for `COc1ccccc1NC(=O)c1cc2cc(Br)ccc2cc1O`?
POLK inh: inactive; Pol beta inh: 22.4µM; Pol eta inh: inconclusive; APEX1 inh: inactive; POLI inh: inactive

How did COC(=O)c1ccc(NC(=O)CCC(=O)c2ccc(F)cc2)cc1 do in these assays?
POLK inh: inactive; Pol beta inh: inactive; Pol eta inh: inactive; APEX1 inh: inactive; POLI inh: inactive

Results for Nc1nnc(-c2cc3c(ccc4ccccc43)oc2=O)s1 ?
Pol beta inh: 22µM; APEX1 inh: inactive; L3MBTL1 block: inactive

How did CN1/C(=C/c2cccc[n+]2CCO)Sc2ccccc21 do in these assays?
POLK inh: inactive; Pol beta inh: inconclusive; Pol eta inh: inactive; APEX1 inh: inactive; POLI inh: inactive; L3MBTL1 block: inactive

What do the screens show for `Cc1cccc(C(=O)NCc2ccco2)c1`?
POLK inh: inactive; Pol beta inh: 56.2µM; Pol eta inh: inconclusive; APEX1 inh: inactive; POLI inh: inconclusive; L3MBTL1 block: inactive[2.29 µM]

What do the screens show for `CCOC(=O)c1c(C)[nH]c(=S)c(C#N)c1-c1ccc(Cl)cc1`?
POLK inh: inactive; Pol beta inh: inactive; Pol eta inh: inactive; APEX1 inh: inactive; POLI inh: 79µM; L3MBTL1 block: inactive

What do the screens show for `Cn1nnc2c(NCc3ccco3)ncnc21`?
POLK inh: inactive; POLI inh: inactive

What do the screens show for `O=C(O)c1ccc(OCc2ccc(C(=O)O)o2)cc1`?
POLK inh: inactive; Pol beta inh: inconclusive; Pol eta inh: 32µM; APEX1 inh: inactive; POLI inh: inactive

How did NC(=O)CC1Nc2cccc3cccc(c23)NC1=O (configuration not stated) do in these assays?
POLK inh: inactive; Pol beta inh: 6.3µM; Pol eta inh: inconclusive; APEX1 inh: inactive; POLI inh: inconclusive; L3MBTL1 block: inactive

What do the screens show for `COc1ccc(-c2ccc(SCC(=O)Nc3cccc(C(C)=O)c3)nn2)cc1OC`?
POLK inh: inconclusive; Pol beta inh: 15.8µM; Pol eta inh: inconclusive; APEX1 inh: inactive; POLI inh: 28.2µM

Results for O=S(=O)(Nc1cc(Sc2ncn[nH]2)c(O)c2ccccc12)c1ccccc1 ?
POLK inh: inactive; Pol beta inh: inconclusive; Pol eta inh: 22µM; APEX1 inh: inactive; POLI inh: 1.1µM

What do the screens show for `CCCCCCCCCCCCCCCC(=O)OCC(COP(=O)(O)O)OC(=O)CCCCCCCCCCCCCCC` (configuration not stated)?
POLK inh: inactive[19.4 µM]; APEX1 inh: inactive

Results for COc1ccc(CNC(=O)C2CCN(S(=O)(=O)Cc3ccccc3)CC2)cc1 ?
POLK inh: inactive; Pol beta inh: 14µM; Pol eta inh: inactive; POLI inh: inactive

What do the screens show for `O=C1Nc2ccc(S(=O)(=O)NCc3ccco3)c3cccc1c23`?
POLK inh: inactive; Pol eta inh: 20µM; POLI inh: 39.8µM

What do the screens show for `CCN(CC)c1ccc(/C=C/c2ccncc2)cc1`?
POLK inh: inactive; POLI inh: 79µM

Results for COc1ccccc1CN(Cc1cc2cc3c(cc2[nH]c1=O)OCCO3)Cc1nnnn1Cc1ccco1 ?
POLK inh: inconclusive; Pol beta inh: 14µM; Pol eta inh: 32µM; APEX1 inh: inactive; POLI inh: inconclusive; L3MBTL1 block: inactive
